Data: PubChem BioAssay (NCI)
Compounds without any hit were thinned out: in the full panel of roughly 79,000, 15% have a hit. Calls of active or inactive are those of the source. Cut-off read from the data, not from the text of the source: active = growth inhibition above about 70%; inactive = the rest.

Columns and labels:
[1] = NCI Yeast Anticancer Drug Screen. Data for the rad52 strain (AID 147);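 note: 0% = growth of vehicle-treated control cultures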; conditions: S. cerevisiae rad52 mutant growth inhibition, stronger effect = higher value
Outline: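 Inhibition of yeast growth, referenced to vehicle controls, was the measured output for a strain with defective DNA damage repair.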

[2] = NCI Yeast Anticancer Drug Screen. Data for the wt1 strain (AID 149);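 note: 0% = growth of vehicle-treated wt1 cultures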; conditions: S. cerevisiae wt1 strain (SPY 50644) growth inhibition, stronger effect = higher value
Outline: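 wt1 strain grown with compound or vehicle; inhibition taken from the growth difference.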

[3] = NCI Yeast Anticancer Drug Screen. Data for the rad50EPP+ strain (AID 151);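 note: 0% = growth of vehicle-treated control cultures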; conditions: S. cerevisiae rad50 mutant strain, stronger effect = higher value
Outline: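 Genetically defined yeast (rad50EPP+, DNA damage repair alteration) is grown with compound, and inhibition of growth is expressed relative to vehicle-treated controls.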

[4] = NCI Yeast Anticancer Drug Screen. Data for the rad50 strain (AID 155);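 note: 0% = growth of vehicle-only cultures of the same strain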; conditions: S. cerevisiae rad50 strain growth inhibition, stronger effect = higher value
Outline: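 DNA repair mutant yeast, compound exposure, growth read-out; inhibition is taken relative to vehicle.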

[5] = NCI Yeast Anticancer Drug Screen. Data for the mec2-1 strain (AID 157); conditions: S. cerevisiae mec2-1 strain, stronger effect = higher value
Outline: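 Each compound was tested on mec2-1 yeast, a strain altered in DNA damage repair or cell cycle control. Growth inhibition is reported relative to vehicle.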

[6] = NCI Yeast Anticancer Drug Screen. Data for the rad14 strain (AID 159);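 note: 0% = growth of vehicle-treated control cultures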; conditions: S. cerevisiae rad14 strain growth inhibition, stronger effect = higher value
Outline: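 DNA repair-defective yeast, compound-exposed; % growth inhibition derived by comparison with vehicle-treated controls.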

[7] = NCI Yeast Anticancer Drug Screen. Data for the sgs1 mgt1 strain (AID 161);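 note: 0% = growth of cultures given vehicle only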; conditions: S. cerevisiae sgs1 mgt1 strain, stronger effect = higher value
Outline: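 Read-out: growth inhibition vs vehicle controls. Cells: mutant yeast strain deficient in DNA damage repair.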

[8] = NCI Yeast Anticancer Drug Screen. Data for the cln2 rad14 strain (AID 165);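 note: 0% = growth equal to vehicle treated cultures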; conditions: S. cerevisiae cln2 rad14 strain, stronger effect = higher value
Outline: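 Test compounds were added to cln2 rad14 yeast cultures; inhibition of growth was then determined by comparison with vehicle treatment.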

[9] = NCI Yeast Anticancer Drug Screen. Data for the bub3 strain (AID 167); conditions: S. cerevisiae bub3 mutant strain, stronger effect = higher value
Outline: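 In this screen, a yeast mutant lacking normal mitotic checkpoint function is challenged with compound. Relative growth versus vehicle gives the inhibition value.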

[10] = NCI Yeast Anticancer Drug Screen. Data for the wt2 strain (AID 169);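 note: 0% = growth of vehicle-treated yeast cultures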; conditions: S. cerevisiae wt2 strain growth inhibition, stronger effect = higher value
Outline: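 The panel's yeast strains carry defined changes in DNA repair or cell cycle genes. Each strain is grown with compound, and growth loss is scored relative to vehicle.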

[11] = NCI Yeast Anticancer Drug Screen. Data for the mlh1 strain (AID 171);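 note: 0% = growth of vehicle-treated control cultures of the same strain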; conditions: S. cerevisiae mlh1 strain growth inhibition, stronger effect = higher value
Outline: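 Inhibition values reflect reduced yeast growth in the presence of compound, referenced to vehicle controls, using a strain chosen for its alteration in DNA repair or cell cycle control.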

[12] = NCI Yeast Anticancer Drug Screen. Data for the sgs1 strain (AID 173);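 note: 0% = growth of vehicle-only control cultures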; conditions: S. cerevisiae sgs1 mutant, stronger effect = higher value
Outline: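 Vehicle-treated cultures served as reference for growth inhibition of a yeast strain altered in DNA damage repair or cell cycle control after compound exposure.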

[13] = NCI Yeast Anticancer Drug Screen. Data for the mlh1 rad18 strain (AID 175); conditions: S. cerevisiae mlh1 rad18 strain growth inhibition, stronger effect = higher value
Outline: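 Inhibition values reflect reduced growth of mutant yeast versus vehicle-treated controls following compound exposure; the mutations affect DNA damage repair.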

[14] = NCI Yeast Anticancer Drug Screen. Data for the rad18 strain (AID 177); conditions: S. cerevisiae rad18 mutant growth inhibition, stronger effect = higher value
Outline: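 Steps: expose repair-mutant yeast to compound; measure growth; express as inhibition relative to vehicle control.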

[15] = NCI Yeast Anticancer Drug Screen. Data for the CLN2oe strain (AID 163);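 note: 0% = growth of vehicle-only control cultures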; conditions: S. cerevisiae CLN2oe strain, stronger effect = higher value
Outline: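 First, the altered yeast strain was treated with each compound; second, its growth was measured; finally, inhibition was derived by comparison with vehicle controls.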

[16] = at 5.0 µM (retest, dose inferred, filed as 0.5)
[17] = at 50.0 µM (retest, dose inferred, filed as 5.0)

Measured: growth inhibition

CC1C(C#N)(C#N)C(C#N)=C(N)C1(Cl)[N+](=O)[O-] (stereo unspecified)
inactive: [1]; at 1.2 µM 3% | [1]; at 3.7 µM 33% | [1]; at 11.0 µM 35% | [1]; at 33.0 µM 56% | [2]; at 1.2 µM 10% | [2]; at 3.7 µM 9% | [2]; at 11.0 µM 8% | [2]; at 33.0 µM 22% | [2]; at 100.0 µM 55% | [3]; at 1.2 µM 19% | [3]; at 3.7 µM 37% | [3]; at 11.0 µM 55% | [4]; at 1.2 µM 4% | [4]; at 3.7 µM 26% | [4]; [16] 24% | [4]; at 11.0 µM 29% | [4]; at 33.0 µM 40% | [5]; at 1.2 µM 0% | [5]; at 3.7 µM 30% | [5]; [16] 11% | [5]; at 11.0 µM 32% | [5]; at 33.0 µM 41% | [6]; at 1.2 µM 1% | [6]; at 3.7 µM 8% | [6]; at 11.0 µM 15% | [6]; at 33.0 µM 28% | [6]; at 100.0 µM 67% | [7]; [16] 11% | [8]; [16] -5% | [8]; [17] 30% | [8]; at 50.0 µM 65.8% | [9]; at 1.2 µM 12% | [9]; at 3.7 µM 12% | [9]; [16] 20% | [9]; at 11.0 µM 20% | [9]; at 33.0 µM 49% | [10]; at 1.2 µM -1% | [10]; at 3.7 µM 7% | [10]; at 11.0 µM 22% | [10]; at 33.0 µM 58% | [11]; at 1.2 µM 11% | [11]; at 3.7 µM 28% | [11]; at 11.0 µM 45% | [11]; at 33.0 µM 68% | [12]; at 1.2 µM 28% | [12]; at 3.7 µM 20% | [12]; at 11.0 µM 37% | [12]; at 33.0 µM 61% | [13]; [16] 19% | [13]; at 50.0 µM 48% | [14]; at 1.2 µM 14% | [14]; at 3.7 µM 17% | [14]; at 11.0 µM 34% | [14]; at 33.0 µM 61%
active: [1]; at 100.0 µM 85% | [3]; at 33.0 µM 78% | [3]; at 100.0 µM 85% | [4]; [17] 78% | [4]; at 50.0 µM 77.5% | [4]; at 100.0 µM 76% | [5]; [17] 85% | [5]; at 50.0 µM 77.4% | [5]; at 100.0 µM 81% | [7]; [17] 78% | [7]; at 50.0 µM 76% | [9]; [17] 86% | [9]; at 50.0 µM 73.8% | [9]; at 100.0 µM 84% | [10]; at 100.0 µM 92% | [11]; at 100.0 µM 89% | [12]; at 100.0 µM 90% | [13]; [17] 94% | [14]; at 100.0 µM 87%

O=C1NC(c2c(Cl)cccc2Cl)Nc2ccccc21 (stereo unspecified)
active: [1]; at 33.0 µM 75% | [1]; at 100.0 µM 95% | [2]; at 100.0 µM 91% | [4]; [16] 86% | [4]; at 33.0 µM 72% | [4]; [17] 100% | [4]; at 50.0 µM 83.7% | [4]; at 100.0 µM 91% | [5]; [16] 92% | [5]; [17] 100% | [5]; at 50.0 µM 83.7% | [5]; at 100.0 µM 94% | [6]; at 100.0 µM 89% | [7]; [17] 87% | [15]; at 100.0 µM 93% | [8]; [17] 90% | [9]; at 33.0 µM 78% | [9]; [17] 87% | [9]; at 100.0 µM 94% | [10]; at 100.0 µM 89% | [11]; at 100.0 µM 87% | [12]; at 100.0 µM 88% | [13]; [16] 71% | [13]; [17] 100% | [13]; at 50.0 µM 84.5% | [14]; at 33.0 µM 74% | [14]; at 100.0 µM 93%
inactive: [1]; at 1.2 µM 9% | [1]; at 3.7 µM 9% | [1]; at 11.0 µM 12% | [2]; at 1.2 µM -25% | [2]; at 3.7 µM -26% | [2]; at 11.0 µM -22% | [2]; at 33.0 µM 52% | [3]; at 1.2 µM -12% | [3]; at 3.7 µM -21% | [3]; at 11.0 µM -18% | [3]; at 33.0 µM -14% | [3]; at 100.0 µM 6% | [4]; at 1.2 µM 12% | [4]; at 3.7 µM 4% | [4]; at 11.0 µM 10% | [5]; at 1.2 µM -1% | [5]; at 3.7 µM -9% | [5]; at 11.0 µM -9% | [5]; at 33.0 µM 63% | [6]; at 1.2 µM -44% | [6]; at 3.7 µM -32% | [6]; at 11.0 µM -28% | [6]; at 33.0 µM 58% | [7]; [16] -3% | [15]; at 1.2 µM 14% | [15]; at 3.7 µM 2% | [15]; at 11.0 µM -7% | [15]; at 33.0 µM 54% | [8]; [16] 12% | [9]; at 1.2 µM 4% | [9]; at 3.7 µM 15% | [9]; [16] -1% | [9]; at 11.0 µM 16% | [10]; at 1.2 µM -28% | [10]; at 3.7 µM -32% | [10]; at 11.0 µM -26% | [10]; at 33.0 µM 39% | [11]; at 1.2 µM -35% | [11]; at 3.7 µM -29% | [11]; at 11.0 µM -40% | [11]; at 33.0 µM 35% | [12]; at 1.2 µM -27% | [12]; at 3.7 µM -33% | [12]; at 11.0 µM -25% | [12]; at 33.0 µM 41% | [14]; at 1.2 µM 0% | [14]; at 3.7 µM -2% | [14]; at 11.0 µM 0%

CC(C)(O)c1ccccc1C(c1ccccc1)c1ccccc1
active: [4]; [17] 85% | [7]; [17] 88% | [8]; [17] 80% | [9]; [17] 86% | [13]; [17] 92%
inactive: [1]; at 1.2 µM 0% | [1]; at 3.7 µM -3% | [1]; at 11.0 µM 9% | [1]; at 33.0 µM 3% | [1]; at 100.0 µM 8% | [2]; at 1.2 µM 0% | [2]; at 3.7 µM -1% | [2]; at 11.0 µM 5% | [2]; at 33.0 µM -3% | [2]; at 100.0 µM 4% | [3]; at 1.2 µM -5% | [3]; at 3.7 µM -4% | [3]; at 11.0 µM 5% | [3]; at 33.0 µM -1% | [3]; at 100.0 µM 4% | [4]; at 1.2 µM -2% | [4]; at 3.7 µM 3% | [4]; [16] 53% | [4]; at 11.0 µM 4% | [4]; at 33.0 µM 6% | [4]; at 50.0 µM 18.6% | [4]; at 100.0 µM 7% | [5]; at 1.2 µM -2% | [5]; at 3.7 µM 0% | [5]; [16] -5% | [5]; at 11.0 µM -2% | [5]; at 33.0 µM 1% | [5]; [17] 42% | [5]; at 50.0 µM 9.35% | [5]; at 100.0 µM 5% | [6]; at 1.2 µM 0% | [6]; at 3.7 µM 0% | [6]; at 11.0 µM 0% | [6]; at 33.0 µM 3% | [6]; at 100.0 µM 10% | [7]; [16] 25% | [7]; at 50.0 µM 17% | [15]; at 1.2 µM 1% | [15]; at 3.7 µM -1% | [15]; at 11.0 µM 3% | [15]; at 33.0 µM 9% | [15]; at 100.0 µM 17% | [8]; [16] 17% | [8]; at 50.0 µM -1% | [9]; at 1.2 µM -2% | [9]; at 3.7 µM -2% | [9]; [16] 29% | [9]; at 11.0 µM -4% | [9]; at 33.0 µM -2% | [9]; at 50.0 µM 7.9% | [9]; at 100.0 µM 4% | [11]; at 1.2 µM -3% | [11]; at 3.7 µM -3% | [11]; at 11.0 µM -2% | [11]; at 33.0 µM 0% | [11]; at 100.0 µM 9% | [12]; at 1.2 µM -6% | [12]; at 3.7 µM 20% | [12]; at 11.0 µM -14% | [12]; at 33.0 µM -5% | [12]; at 100.0 µM 1% | [13]; [16] 59% | [13]; at 50.0 µM 10.9% | [14]; at 1.2 µM -2% | [14]; at 3.7 µM 1% | [14]; at 11.0 µM 1% | [14]; at 33.0 µM 3% | [14]; at 100.0 µM 15%
